# Test results: the supplement of paper PMC11417369
# Whole data set: some 25,000 sequences, median “ln(normalized median fluorescence intensity)” near 9.3, cut for the highest 2% near 10. The full list was thinned out, with the highest values kept by preference.
# Test system: PF3D7_0420300 AP2 domain 1 (GST-tagged)
# Experiment: gcPBM binding intensity (ln(normalized median fluorescence intensity)); higher = stronger DNA binding
# Method in brief: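 For binding intensity, the highest Masliner-normalised natural-log median intensity across replicate spots of either probe orientation was taken. Protein bound to the array was stained with Alexa488 anti-GST antibody and scanned at 488 nm. The protein, GST-tagged P. falciparum DNA-binding domains from E. coli at about 25 μg on average, had been applied for 1 h to an Agilent 4 × 180k array of primer-extended double-stranded 36-bp intergenic genomic probes and negative controls.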
row,Sequence,gcPBM binding intensity (ln)
1,AAAAAAAAAAAAAACACACACACAAATACAAATACA [CACACA_site414],10.1
2,TATACCTATAAATACACACACATATATAAATAAATA [CACACA_site6730],10
3,TATACTCAGAAACACACACACACACCCAAAAAAAAA [CACACA_site4434],9.97
4,TATATACACCCACATACACACAAATAAAAAAACACC [CACACA_site3414],9.98
5,CGTGGGAGCAGACACACACACACACCCATATATATA [CACACA_site334],10.1
6,ATATTAACTTTTATTACACACTCTCAACTTTTATTT [CACACA_site6176],9.72
7,AAAATACAGAAACACACACACACACCCATATATATA [CACACA_site3559],10.3
8,TCATTCATATGTTACACACACACACCCACATAAAAA [CACACA_site3245],10.1
9,GTTTGGTGGTGTTTTGGTACGTACGGGGGTGTATGT [XGTACX_site1211],10.1
10,CACCCATACAGACATACACACACATATATATTAATA [CACACA_site8077],9.87
11,TTTTTTTTTTTTGTCACACATATGGAATATATCTAT [CACACA_site5899],9.26
12,CACACGCACGGACACACACACATATAAAATCTATAT [CACACA_site6428],9.91
13,AATACAATTTATAACACACACACAAGAATACCTATA [CACACA_site6705],10.3
14,AAAGAAAATTAAAAAGAACACACAAATATATATATA [CACACA_site9196],9.67
15,AAAAAAAAAAGAAACACACACATATATATATAGAAT [CACACA_site1777],10.1
16,ATGGTAGTGATTAAAAGTACACGTAATTGTAAAAAT [XGTACX_site387],9.45
17,CATACATACATACATACACACATACAGATATATATA [CACACA_site4890],9.84
18,AAGATAATTACGCACACACACACACGCCCACAACTA [CACACA_site7255],10.2
19,TATATATTAAAACACACACACATATATATATATATA [CACACA_site3787],9.67
20,CACTAAAATAAACACACACACACACCGATATATATA [CACACA_site9379],10.3
21,CACACCCACAGACACACACACACATATATATATATA [CACACA_site363],10.2
22,CGCACTAAAAAACACACACACACACCCATATATATA [CACACA_site4152],10.3
23,ATACTAACATTTTTTTGTACATATAACTATAAAATA [XGTACX_site1033],9.16
24,ATATTATAGATATACACACACACATGCATGCACATA [CACACA_site6203],10.1

row,Sequence,gcPBM binding intensity (ln)
1,TATATATATATATATACACACATATATATATTTATA [CACACA_site627],9.39
2,AAAAGAGAAATGGGCACACACACACCCATTATATAT [CACACA_site1530],9.88
3,TATAAAAAATAATACACACACATGGCGACAAAATAA [CACACA_site2420],10.2
4,TTTTATATATTATATACACACATATATATATATATA [CACACA_site2999],9.29
5,AAAAAAAAAAAAAACACACACACACCCAAATACATA [CACACA_site708],9.87
6,AAAAAACATACATACACACACATAAATATATATATT [CACACA_site2699],10.1
7,GGTGTATGTTAAAGGAGTACATATATATATATATAT [XGTACX_site7727],9.3
8,CAATATAAAAAACACACACACAAACATATATTTATA [CACACA_site3703],10.1
9,AAACTTGTAAGAAACACACACACACGCATATAAATA [CACACA_site6518],10
10,TGAATTCGTCAAAAGCGTACATATAATATCTTCTTG [XGTACX_site8842],9.19
11,TACACAAATATATACATACACACATATATACGCATA [CACACA_site394],9.79
12,TATATACATAGACACCCACACACAAAAAAAAAAAAA [CACACA_site8186],9.75
13,GTTTAACTGTTTTATACACACAATGTATCCAATAAA [CACACA_site5612],9.49
14,TAAATAAATAAAAAAACACACATATATATATATATA [CACACA_site4029],9.51
15,GCTAGTTTTTTTTGGCGTACAGTACCGGTTTACTTT [XGTACX_site2606],9.42
16,TTGCTTATTAAATGGGGTACATTATATATATATATA [XGTACX_site2515],9.49
17,AAAAAAATTCTGACTTGTACATATAAAATTTACAAA [XGTACX_site4408],8.78
18,TGTATTAATATGGTAATACACACTAATATACTTTTG [CACACA_site1610],9.38
19,TACACAAGCGGACACACACACATATATATATATATA [CACACA_site4832],9.81
20,GGAACTTATTTTTATACACACATATGTGCATATTAT [CACACA_site629],9.68
21,AGATATTTATTGAGTGCATGTTATAAAGGGAAAAAA [TGCATGCA_site88],9.32
22,CACAGATAAATTAACACACACACACCGATATATATA [CACACA_site6049],10.2
23,CACGCACGCACATACACACACATACACATATAAATA [CACACA_site6907],9.95
24,ATCGTAGTATAATATGAACACACACCCACCCACAAA [CACACA_site8616],10.2

row,Sequence,gcPBM binding intensity (ln)
1,ATATTATTTTAAAGTACACACATATATTGATATATA [CACACA_site7153],9.39
2,TCTCATAGTAAACACACACACACACCCACATATATA [CACACA_site5034],10.3
3,AAAAAAAATTAAATAAATAAATATACACATATATAT [GTGCAC_negctrl_site394],9.26
4,ATACATATATATATATGTACATATATTTATATTTAT [XGTACX_site3155],9.21
5,AGCTATAATAAATATACACACATATATAAATATGTA [CACACA_site6583],9.37
6,TGAGTATATAAATACACACACATATATATATTTTAA [CACACA_site5130],9.61
7,ATTTTTTTCATAGACACACACAATATATCTGTTTCC [CACACA_site3023],9.83
8,AAACCTACATAACATACACACGCATATATATAATTT [CACACA_site8923],9.69
9,AATATAAAAATGTTTACACACACACGGAAATATATT [CACACA_site7226],10.1
10,CAAAAATAAATATAAACACACAATAAATAAATAAAT [CACACA_site891],9.91
11,AATATAGATACATATACACACACACCCATACATATA [CACACA_site9137],10.1
12,ATCAAGCACGAACACACACACACACGCACGCCCACA [CACACA_site6308],10.2
13,ACATATACATATATATGTACATAAATATATATATAT [XGTACX_site8630],9.17
14,AGATTTAAATATCATACACACTTTATATATAATACA [CACACA_site4688],9.35
15,TAAAAGAAATAATATACACACATATATAAAAATAAA [CACACA_site1329],9.6
16,TTATTATAAATGTTTTGTACGTACATCCGAAAATAA [XGTACX_site2175],9.05
17,AATAGAAAAAAAAAATGTACACATATAAAAGCATAT [XGTACX_site6306],9.77
18,AATATTAAAGAATAATGTACAAAATAAAAGCAAAGA [XGTACX_site3550],9.86
19,TATGTGCACCCATATACACACACAAATACAATGATA [CACACA_site8295],9.81
20,ATAATTACAAAATAAACACACATATAGATTTATATG [CACACA_site6343],9.6
21,ATTAGTTTTATATATAGTACATATAATTTTGAAGGT [XGTACX_site7445],9.2
22,GCTATAAATACAGACGCACACATATACATACAGATA [CACACA_site5778],9.49
23,ATAAATACATATAAAAGTACACACACACACATATAT [XGTACX_site1744],10.4
24,TAATAAAAGATATATACACACAAATAAATAAATAAA [CACACA_site7818],9.72

row,Sequence,gcPBM binding intensity (ln)
1,AAAAAATATATATTAACACACACACTAATAAAAAAA [CACACA_site8366],10
2,AAAAAAATAAGACACACACACAAAAAAATAAAAATA [CACACA_site6357],10.1
3,AAGTGCATATTATTCACACATAATAATTGTATACCT [CACACA_site5965],9.34
4,AATGGCAAAATAGGCACACACACATATACATATATA [CACACA_site1058],10.1
5,AATATATAAGCTGTTCTATTCAAGAATTATATCTTA [CACACA_negctrl_site270],9.06
6,TTCTTCAAGGAAAACACATGCGCATTTTCACCAATT [TGCATGCA_site11],9.15
7,ATATAATTATATTCCATACACACATATATTTAAAGG [CACACA_site2958],9.42
8,TAGAAGCATGGACACACACACATACATACCCATACA [CACACA_site4916],10
9,ATTTTTATTTTATATACACACAATAATAATATAATA [CACACA_site4015],9.39
10,TTGTGTTTTATTATTTTATTATTACTATTATAATGT [GTGCAC_negctrl_site484],9.62
11,CACCCACACCAACACACACACATATATAATATATAT [CACACA_site595],10.1
12,AATACCCAAGGACACACACACACATATATATATATA [CACACA_site8345],10.2
13,TACATAAATTAATAGTCACACACGTATTTTTTATAT [CACACA_site8806],9.45
14,TAATTTCTTTAGGGGGTGCTTTTATAGTTTTTATTA,10.1
15,ATCAACAAAACATACACACACATATAGATTTATATA [CACACA_site7415],10
16,AAAAAAAAAAAAAACACACACACACCCATACAAAAT [CACACA_site1446],10.1
17,TCAAAAATAAAGATCACACATATATATATATATATA [CACACA_site4381],9.2
18,TATACACGCGGACACACACACACACGCAAAAAAAAA [CACACA_site6377],10.1
19,AAAATAAAATATTTCTGTACTTATAACTATTCTATA [XGTACX_site8007],9.14
20,TGCAAGGAACAACACACACACACATAAATGTATATA [CACACA_site8149],10.2
21,AATATAAACACAAACACACACATATATATATATATA [CACACA_site4307],9.68
22,AACATAAAAAAAATATGTACATATATAATATATATA [XGTACX_site3764],9.29
